This is an account of results in PubChem BioAssay AID624351 (Southern Research Specialized Biocontainment Screening …, 2012).

A word on the IC50: it is the midpoint of a concentration-inhibition curve. A word on the inhibition: it is the drop in the measured response relative to a control, in per cent.

Out of some 2,400 compounds screened, about 1,400 (58%) were called active.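 How the source made its calls: active means inhibition of 30% or more at any tested dose; inconclusive means primary hits over the limit that were never retested; inactive means the rest.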 The set was probably picked from earlier hits. Some of the results follow.

The nature of the assay: ADP Hunter readout inhibition without MgcRacGAP – biochemical, coupled enzyme counter-screen, artefact control for MgcRacGAP inhibitor project, dose response (AID 624351).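 Further: signal is the ADP detection kit reading of free GDP without any GAP enzyme.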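 On inhibition: 0% = median positive control wells and 100% = median negative control wells.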 Conditions: fluorescence, no MgcRacGAP; series mostly up to 80 µM; inhibition: at the top concentration.
Take `COc1cc(/C=N/NC(=O)CNC(=O)c2ccc3c(c2)OCCO3)ccc1O`: the IC50 was 58.4 µM (active). As to `COc1cc(/C=N\NC(=O)CNC(=O)C(c2ccccc2)c2ccccc2)ccc1O`, the IC50 was 50.6 µM (active).

With `COc1ccc(C2NC(=O)C(C#N)=C(S)N2c2cccc(C)c2)cc1OC` (centres undefined), the “inhibition” value is 3.49% (inactive). Turning to `COc1cc(CNCc2cc(OC)c(OC)c(OC)c2)cc(OC)c1`, the “inhibition” value was -0.49% (inactive).

As for `COc1ccc(OC)c2c(C)c(C)[nH]c12`, the concentration for half-maximal inhibition (IC50) is 28.7 µM (active).

`COc1ccc(-n2cnc(=S)[nH]c2=S)cc1`: the “inhibition” value was 1.48% (inactive). `CN(c1ccccc1)c1ccc(/C=C/[N+](=O)[O-])cc1`: the “inhibition” value is 6.03% (inactive). As to `COc1ccc(NC(=O)c2cc3ccc(O)cc3o/c2=N\O)cc1`, the IC50 was 57.4 µM (active). `COc1ccc2c(c1)-c1nc(/N=C/c3c(O)ccc4ccccc34)sc1CC2`: the IC50 was 62.7 µM (active). Regarding `CCCCc1nc2ccccc2c(NC(=O)CN2CCN(C)CC2)c1CCC`, the inhibition is 22.9% [at 40 µM] (inactive).

Consider `COc1cc(NCCC(=O)c2cccs2)c(OC)cc1Cl`, for which the IC50 was 58.1 µM (active). With `COc1cc(/C=N/NS(=O)(=O)c2ccc(C)c([N+](=O)[O-])c2)ccc1O`, the IC50 was 37.1 µM (active). Turning to `COc1cc(N)c2ncccc2c1SC`, the IC50 is 51.2 µM (active). Take `COc1cc(/C=C/C(=O)OCC(=O)N2CCC(Cc3ccccc3)CC2)ccc1O`: the IC50 was 49.4 µM (active). Consider `C=CCn1c(N/N=C/c2ccc(O)cc2)nc2ccccc2c1=O`, for which the IC50 is 66.7 µM (active). As for `Nc1cc(SCc2ccc([N+](=O)[O-])cc2)ncn1`, the “inhibition” value was -2% (inactive).

Consider `COc1cccc(/C=N/n2c(-c3n[nH]c4c3CCC4)n[nH]c2=S)c1O`, for which the IC50 is 54.6 µM (active). As for `COc1ccc(NCc2ccsc2)cc1`, the IC50 was 28.9 µM (active). As for `COc1cc(/C=C/C(=O)OCC(=O)Nc2cc(S(=O)(=O)N3CCCCC3)ccc2C)ccc1O`, the IC50 is 60.2 µM (active). With `CC1(C)CNc2cc(N)ccc2S1`, the IC50 is 26.6 µM (active). As to `Cc1ccc(S(=O)(=O)N[C@H](C(=O)OCn2nnc3ccccc3c2=O)C(C)C)cc1`, the “inhibition” value was 1.81% (inactive). As to `COc1cc(CN2CCC(C(=O)NC3CCCC3)CC2)ccc1O`, the “inhibition” value was 15.2% (inactive). As to `COc1ccc(CN2CCN(C(C)C(=O)N(C)Cc3cccc(F)c3)CC2)cc1OC` (centres undefined), the “inhibition” value is 22.3% (inactive). Turning to `CCOc1cc(/C=N/Nc2ncnc(Cl)c2N)ccc1O`, the IC50 is 30.7 µM (active). Take `CC(=O)c1c(C)c(C)c2n1CCn1c(C)ccc1-2`: the IC50 was 44.7 µM (active).

`COc1ccc(NC2CCCN(C(=O)CSc3ccccc3)C2)cc1OC` (centres undefined): the IC50 was 68.5 µM (active). On to `CCOC(=O)N/N=C/c1ccc(N2CCOCC2)s1`, for which the IC50 was 53 µM (active). As for `O=C(COC(=O)COc1ccc(Nc2ccccc2)cc1)NCc1ccco1`, the IC50 was 79.9 µM (active). Regarding `Cc1cc(NC(=O)CN2CCN(C)CC2)no1`, the “inhibition” value was 17.2% (inactive).

Regarding `CN(C)C(=S)N=c1ssc(=S)n1Cc1cccnc1`, the “inhibition” value was 7.07% (inactive). With `COc1cc(/C=C/C(=O)N[C@@H](Cc2c[nH]c3ccccc23)C(=O)O)ccc1O`, the IC50 is 83.7 µM (active).

As for `CCOc1cc(/C=N/NC(=O)CCCC(=O)NC2CCCCC2)ccc1O`, the IC50 is 62.2 µM (active). For the molecule `COc1cc(Sc2ccc(C)cc2)c(OC)cc1N`, the IC50 is 22.5 µM (active).

In the case of `OC1CCN(C(=S)Nc2ccc(Nc3ccccc3)cc2)CC1`, the IC50 was 36.5 µM (active). With `COc1cc(/C=C2\SC(=Nc3ccccc3OC)NC2=O)ccc1O`, the IC50 was 25 µM (active). Turning to `COCCn1c(=S)[nH]c2sc3c(c2c1=O)CCCC3`, the IC50 is 34.3 µM (active).

For the molecule `CCOc1cc(/C=C/c2cccc[n+]2C)ccc1O`, the IC50 was 27.2 µM (active). For `CN1C(=O)/C(=C/C=C2\SCCN2C)N(C)C1=S`, the IC50 is 26.6 µM (active). Consider `CC(C)N(CCNCC(O)COc1ccc(C(C)(C)c2ccccc2)cc1)C(C)C` (centres undefined), for which the “inhibition” value is 17.9% (inactive).

For `O=c1c2ccc(F)cc2sn1-c1ccccc1`, the “inhibition” value was 22.8% (inactive). Consider `COc1cc(/C=C2/C(=O)NN(c3ccc(Cl)cc3)C2=O)cc(Br)c1O`, for which the “inhibition” value was 12.1% (inactive). For `O=S(=O)(c1ccc(Cl)c(NC(=S)N/N=C/c2ccc(O)cc2)c1)N1CCOCC1`, the IC50 was 48.7 µM (active). As for `CC/C(=C\c1ccc(N(C)C)cc1)c1ccncc1`, the IC50 was 29.7 µM (active). In the case of `CC(C)(C)CC(C)(C)NCC(=O)Nc1c2c(nc3ccccc13)CCC2`, the “inhibition” value was 24.6% (inactive). Consider `O=C(CN1CCCCC1)Nc1ccc(N2CCCCCC2)cc1`, for which the “inhibition” value was 0.64% (inactive). For `Cc1ccc(O)c(N=Cc2sc3ccccc3c2Cl)c1`, the IC50 is 39.7 µM (active). As for `O=C1C=CC2(C=C1)O[C@H](Cc1ccccc1)[C@@H](Cc1ccccc1)O2`, the “inhibition” value is 4.01% (inactive). As for `COc1ccc(/C=N/Nc2nc3ccccc3[nH]2)cc1OC`, the IC50 is 73.8 µM (active). As for `CC(C)(C)N(NS(=O)(=O)c1ccc(F)cc1)c1ccccc1`, the “inhibition” value was 9.28% (inactive).

Regarding `COc1ccc(CN2CCN(Cc3ccco3)CC2)cc1OC`, the “inhibition” value is 25.7% (inactive). `O=C(O)CCCN1C(=O)/C(=C\c2ccco2)SC1=S`: the “inhibition” value is -23.9% (inactive). On to `COc1ccc(CN2CCN(Cc3ccc(Br)cc3)CC2)c(OC)c1OC`, for which the “inhibition” value is 25.7% (inactive). Consider `Cc1ccc(NC(=O)CNCCCN2CCOCC2)cc1S(=O)(=O)N1CCCCC1`, for which the “inhibition” value was 21% (inactive). As for `O=c1c(-c2ccccc2)c[nH]n1-c1cccc([N+](=O)[O-])c1`, the IC50 is 41.6 µM (active).
